Bioassay records deposited in PubChem BioAssay by The Scripps Research Institute Molecular Screening Center.
Only some compounds are listed: those with a hit (about 4.1% of all), similar ones and a draw of the others.
hcDAF12 agonist = activates DAF-12 receptor from parasite H. contortus. HEK293 hcDAF-12 lit1-tk-luc reporter, luminescence; 0% DMSO, 100% Δ7-dafachronic acid. activation, % at 6.8 µM. actives 1.4% (n = 370,000);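 active = activation above the mean of all tested compounds plus 3 SD, cut at about 5.5% in these data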;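 note: 100% = response to 3 µM Δ7-dafachronic acid high control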
DAX1 inh-1 = DAX1 (NR0B1) inhibition, primary screen | HEK293T StAR-luciferase reporter, SF-1/DAX-1 repression relief | inhibition, % at 6.8 µM | actives 1.1% (n = 370,000) | AID 652010;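 active = inhibition above the mean over all tested compounds plus 3 SD, cut at about 3.6% in these data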;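 note: 0% = DAX-1 cells with DMSO and 100% = cells lacking DAX-1 with DMSO; higher inhibition means more luminescence from relief of DAX-1 repression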
DAX1 inh-2 = inhibitors of human orphan nuclear receptor DAX1 (NR0B1); HEK293 Gal4-DAX1 luciferase reporter, luminescence; P51843; actives 0.99% (n = 340,000); inhibition, % at 6.75 µM;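 active = inhibition above the mean over all tested compounds plus 3 SD, cut at about 4.2% in these data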;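 note: 0% = DAX1-transfected cells with DMSO and 100% = empty-vector control cells with DMSO; inhibition shows as a rise in luminescence from relieved DAX1 repression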
Target sequence (P51843 207-470 limits assumed): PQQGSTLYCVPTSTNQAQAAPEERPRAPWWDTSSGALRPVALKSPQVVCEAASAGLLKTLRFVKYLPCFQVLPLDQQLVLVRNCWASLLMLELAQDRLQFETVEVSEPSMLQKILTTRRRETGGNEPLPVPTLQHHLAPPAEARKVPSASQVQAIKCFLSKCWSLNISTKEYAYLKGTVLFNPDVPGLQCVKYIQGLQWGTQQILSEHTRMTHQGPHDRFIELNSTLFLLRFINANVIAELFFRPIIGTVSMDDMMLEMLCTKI
hgDAF12 agonist = activates the H. glycines DAF-12 receptor ligand-binding domain | HEK293 GAL4-hgDAF12 UAS-luciferase reporter, agonist luminescence; normalized to butyrate control | activation, % at 6.8 µM | actives 1.8% (n = 370,000) | AID 687014;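 active = activation above a cutoff set at the mean of all screened compounds plus 3 SD, cut at about 10% in these data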;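 note: 0% = DMSO wells and 100% = sodium butyrate wells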
ssDAF-12 act = S. stercoralis DAF-12 activation, primary screen; HEK293 ssDAF-12/GRIP1 lit1-tk-luc reporter, luminescence; % of 3 µM dafachronic acid response; activation, % at 6.8 µM; actives 1% (n = 370,000); AID 652126;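 active = activation above the mean over all tested compounds plus 3 SD, cut at about 0.9% in these data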;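 note: 0% = DMSO-only wells and 100% = 3 µM delta7-dafachronic acid wells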
LXRb hcDAF ctr = counter-screen for hcDAF-12 agonists: agonists of human LXR-beta; shares compounds with hcDAF12 agonist; activation, % at 6.8 µM; HEK293 Gal4-LXR tk-luc reporter, luminescence, 24 h; normalized: DMSO 0%, positive control 100%; AID 743027; 3,400 tested, under 10 active;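 active = mean percent activation of the reporter above a cutoff set as the average over tested compounds plus their standard deviation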
Target sequence (P55055 whole entry, looked up, the tested form may be a part): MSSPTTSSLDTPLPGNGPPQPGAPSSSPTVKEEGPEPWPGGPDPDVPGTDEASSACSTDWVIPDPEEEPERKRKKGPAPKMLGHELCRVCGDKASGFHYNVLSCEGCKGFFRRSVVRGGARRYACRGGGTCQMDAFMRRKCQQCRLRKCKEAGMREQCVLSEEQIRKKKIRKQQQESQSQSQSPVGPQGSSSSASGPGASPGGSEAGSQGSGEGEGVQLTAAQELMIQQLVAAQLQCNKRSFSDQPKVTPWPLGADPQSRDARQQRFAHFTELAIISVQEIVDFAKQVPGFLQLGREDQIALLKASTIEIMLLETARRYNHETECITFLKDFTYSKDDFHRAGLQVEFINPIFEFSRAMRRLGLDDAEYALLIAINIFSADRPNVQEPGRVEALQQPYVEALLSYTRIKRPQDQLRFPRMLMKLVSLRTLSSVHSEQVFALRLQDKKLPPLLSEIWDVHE
hcDAF12 conf = hcDAF-12 agonism, confirmation assay. HEK293 hcDAF-12 lit1-tk-luc reporter, luminescence; % of Δ7-dafachronic acid response. shares compounds with hcDAF12 agonist. activation, % at 6.8 µM. actives 61% (n = 3,400);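 active = mean activation across triplicate tests above the threshold derived from the earlier primary screen, cut at about 5.5% in these data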;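 note: 0% = DMSO only wells and 100% = 3 µM Δ7-dafachronic acid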
hgDAF12 ag = confirmation of H. glycines DAF-12 agonists; shares compounds with hgDAF12 agonist; HEK293 GAL4-hgDAF12 luciferase reporter, agonist mode; percent of butyrate response; activation, % at 6.8 µM; actives 80% (n = 3,300); AID 743050;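 active = mean activation over triplicate wells above the hit cutoff derived from the earlier primary screen, cut at about 11% in these data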;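 note: 0% = DMSO low control and 100% = 2 mM sodium butyrate high control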
LXRb DAF12 ctr = activates human LXR-beta, counter-screen for DAF-12 agonists; shares compounds with hgDAF12 agonist; HEK293 Gal4-LXR luciferase reporter, 24 h; activation, % at 6.8 µM; 3,300 tested, under 10 active;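 active = mean activation of the triplicate above a set limit carried over from the primary screen, none filed active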
* hit, by the source's call; · = not tested or not shown.

SMILES	hcDAF12 agonist	DAX1 inh-1	DAX1 inh-2	hgDAF12 agonist	ssDAF-12 act	LXRb hcDAF ctr	hcDAF12 conf	hgDAF12 ag	LXRb DAF12 ctr
COc1ccc(C(C(=O)N(C)C2CCCC2)N(Cc2ccc(F)cc2)C(=O)c2csc(-c3ccccc3)n2)cc1OC (stereo unspecified)	-2.8	-1.1	·	-3.5	-1.8	·	·	·	·
COc1ccc(-c2nc3c4ccccc4ccn3c2Cc2cccc(F)c2)cc1OC	6.7*	-0.7	·	16.2*	1.0*	0.6	7.4*	14.3*	0.4
Cc1ccc(NC(=S)NNC(=O)CSc2nc3ccccc3c(=O)n2-c2ccc(Cl)cc2)cc1	-1.1	-1.3	·	-1.0	-1.1	·	·	·	·
O=C(Nc1ccc2ccccc2n1)c1ccccc1Cl	7.2*	1.4	3.1	15.5*	-0.3	2.0	5.7*	17.6*	0.9
CCc1ccc(CCNC(=O)OC2CCC23CCC(c2ccccc2)CC3)cc1 (stereo unspecified)	-1.3	-0.8	·	2.1	-0.5	·	·	·	·
CC1CCN(C(=O)C2CCCN(C(=O)c3ccc4c(c3)NC(=O)CS4)C2)CC1 (stereo unspecified)	-1.5	-1.0	·	-3.4	-0.8	·	·	·	·
COC(=O)CC1CCc2cc(C)cc(C(=O)CC(C)C)c2O1 (stereo unspecified)	-0.9	·	·	2.4	-0.9	·	·	·	·
C/C(=N\Nc1ncc(Cl)cc1Cl)c1ccc(OC(F)F)cc1	6.6*	0.9	0.1	20.1*	-0.9	-0.1	-0.8	0.4	0.1
Cc1ccc(-c2cn(-c3ccccc3)c(SCC(=O)NC3CCS(=O)(=O)C3)n2)cc1C (stereo unspecified)	8.4*	2.0	1.1	17.0*	-0.2	1.0	4.1	6.6	0.7
COCc1cccc(-c2cc(C(=O)OC)c3n(c2=O)CCC3)c1	-1.3	-1.6	·	-1.1	-1.2	·	·	·	·
O=[N+]([O-])c1ccc(/C=C/c2ccc3cccc(O)c3n2)cc1	1.8	0.5	2.4	6.6	-0.6	·	·	·	·
CCOC(=O)C(C)(C)CC#CCN(CC#Cc1ccccc1)S(=O)(=O)c1ccc(C)cc1	-0.7	-0.6	·	1.8	-1.2	·	·	·	·
N#CC(=C1CCCC1)c1nc(-c2ccccc2)cs1	7.5*	2.2	5.2*	17.4*	1.7*	1.3	6.0*	21.1*	0.8
O=C(Cc1ccccc1F)N1CCC(n2nnc3ncccc32)CC1	-1.2	-0.6	·	2.4	-0.9	·	·	·	·
O=C(CCCc1ccccc1)NC12CC3CC(CC(C3)C1)C2	8.4*	1.5	3.4	17.3*	1.2*	1.1	6.9*	15.5*	1.0
Cc1ccc(-c2cc(-c3ccccc3C)[nH]n2)c(O)c1	6.8*	3.1	2.5	13.9*	0.8	0.7	5.1	16.6*	0.7
COCc1nnc(NC(=O)c2ccc(OC)cc2OC)s1	6.8*	2.4	0.0	14.6*	0.0	0.9	3.5	12.5*	0.8
CCOC(=O)C(NC(=O)NCc1ccc(F)cc1)(OCC)C(F)(F)F (stereo unspecified)	0.9	-0.2	0.2	-2.8	-1.5	·	·	·	·
O=C(Nc1nnc(SCc2ccccc2)s1)C1=COCCO1	2.6	2.1	0.0	4.0	-0.3	·	·	·	·
Cc1ccc(S(=O)(=O)N2CCN(c3nc(CN4CCCC4)nc4sc(C)c(C)c34)CC2)cc1	1.2	-1.5	1.2	-0.7	-1.3	·	·	·	·
N/C(Cc1ccccc1)=N\OC(=O)c1cccc2ccccc12	3.8	-0.4	-0.5	3.6	-0.7	·	·	·	·
CCCCN(C)C(=O)c1cc2cc3ccc(OC)cc3nc2s1	7.0*	3.5	-1.3	17.5*	0.3	1.4	7.1*	15.8*	1.0
O=[N+]([O-])c1cccc(NCCCN2CCC(C(O)(c3ccccc3)c3ccccc3)CC2)c1	1.4	0.4	·	0.6	-1.0	·	·	·	·
CC(C)CC(=O)Nc1ccc(S(=O)(=O)Nc2nccs2)cc1	0.2	0.2	-0.1	-1.1	-1.4	·	·	·	·
C[C@H]1COc2cc(Br)ccc2S(=O)(=O)N1Cc1cn(CCC2OCCCO2)nn1	0.0	-0.3	·	1.8	-1.2	·	·	·	·
SMILES	hcDAF12 agonist	DAX1 inh-1	DAX1 inh-2	hgDAF12 agonist	ssDAF-12 act	LXRb hcDAF ctr	hcDAF12 conf	hgDAF12 ag	LXRb DAF12 ctr
Cc1ccc(NC(=O)c2ccc(Cl)nc2)cc1	8.7*	2.1	4.1	14.1*	1.4*	0.3	8.2*	8.8	0.3
Cc1cc(N2CCOCC2)n2ncc(-c3ccccc3Cl)c2n1	6.9*	2.7	4.0	17.5*	0.4	1.3	7.0*	15.9*	0.7
O=C1c2ccccc2C(=O)N1CCOc1ccccc1	6.9*	3.2	2.1	13.6*	1.2*	0.9	8.8*	16.6*	0.5
Oc1ccc(-c2nc3ccccc3s2)cc1	7.6*	4.2*	1.3	24.2*	1.3*	1.8	8.1*	·	·
COC(=O)C[C@@H]1CC[C@@H]2[C@@H](COc3ccc(NC(=O)Nc4ccccc4)cc3C(=O)N2C)O1	-1.2	-0.9	·	-3.9	-0.6	·	·	·	·
CC1=CC(O)(c2ccccn2)P(=O)(c2ccccc2)C=C1C (stereo unspecified)	-0.4	0.4	·	-3.2	-0.2	·	·	·	·
CCC(=O)Nc1ccc2oc(-c3cccc(C)c3)nc2c1	6.9*	4.2*	-2.7	14.8*	0.5	1.9	7.9*	16.3*	0.9
CN(C)c1ccc(/C=C/c2nnnn2-c2ccccc2)cc1	11.0*	3.0	3.9	16.9*	0.2	1.1	6.1*	21.6*	0.9
CCCc1cc(=O)n2[nH]c(-c3cccc(Br)c3)cc2n1	7.7*	1.5	5.6*	8.2	-0.6	0.8	7.3*	·	·
Cc1csc(NC(=O)CSc2nc3sc(C)c(C)c3c(=O)[nH]2)n1	-0.1	1.7	0.1	3.3	-0.8	·	·	·	·
Cc1ccc(NC(=O)C(=O)c2c[nH]c3ccccc23)cc1	7.2*	1.9	3.5	20.4*	0.8	1.7	4.6	21.6*	0.9
CC(=O)N1CCN(c2ccc(NCc3ccc(F)cc3)cc2)CC1	-1.2	-1.7	3.4	-2.0	-1.7	·	·	·	·
O=C(Nc1nc2ccccc2n1CCN1CCCC1)c1ccc(Cl)cc1	7.3*	0.6	1.5	17.9*	-0.3	0.6	9.5*	16.2*	0.4
CC(=O)Nc1c(-c2ccc(C(F)(F)F)cc2)nc2ncccn12	0.2	-0.5	·	1.5	-0.4	·	·	·	·
Cc1ccc(NC2=Nc3ccccc3CS2)cc1	15.2*	2.8	-1.0	19.0*	1.6*	2.1	14.4*	·	·
O=C(c1ccccc1)n1c(=S)nc2ccccn21	15.3*	3.4	3.5	16.0*	1.1*	1.8	14.1*	16.7*	0.8
